In PubChem BioAssay AID1159580 (chemical genetic matrix, 2015):
Hit rate of the full screen: of about 5,500 compounds, about 2,000 (36%) were called active. Not shown: some 18% with an inconclusive outcome. Rule as the data show it: active = normalized growth mostly below about 0.91 (no sharp cut-off); inconclusive = no clear call, values can overlap the other calls; inactive = mostly above about 0.92. Some of the results follow.

Assay: chemical genetic growth profiling, strain panel (AID 1159580);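 also: tested at 20 µM; growth read once vehicle control cultures reached saturation at 30 °C; 1 = growth at the plate median or of vehicle wells; lower values mean less growth of the strain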
Details: growth OD
[1] = S. cerevisiae deletion strains, locus YAL013W, strain DEP1, hits give low values
[2] = S. cerevisiae deletion strains, locus YDR150W, strain NUM1, hits give low values
[3] = S. cerevisiae deletion strains, locus YGR229C, strain SMI1, hits give low values
[4] = S. cerevisiae deletion strains, locus YJR075W, strain HOC1, hits give low values
[5] = S. cerevisiae deletion strains, locus YNL153C, strain GIM3, hits give low values
[6] = S. cerevisiae deletion strains, locus YNL322C, strain KRE1, hits give low values
[7] = S. cerevisiae deletion strains, locus YPL241C, strain CIN2, hits give low values
[8] = S. cerevisiae deletion strains, locus YDL101C, strain DUN1, hits give low values
[9] = S. cerevisiae deletion strains, locus YHR030C, strain SLT2, hits give low values

Measured: normalized growth

Nc1nc(SCc2ccc([N+](=O)[O-])cc2)c2ncn([C@@H]3O[C@H](CO)[C@H](O)C3O)c2n1 (stereo partly drawn)
inactive: [1] 1.01 | S. cerevisiae deletion strains, locus YAL040C, strain CLN3, hits give low values 1.02 | S. cerevisiae deletion strains, locus YCL061C, strain MRC1 (second series), hits give low values 1 | [2] 0.994 | S. cerevisiae deletion strains, locus YER002W, strain NOP16, hits give low values 1 | [3] 1.04 | [4] 0.995 | [5] 0.989 | S. cerevisiae deletion strains, locus YNL175C, strain NOP13, hits give low values 0.996 | S. cerevisiae deletion strains, locus YNL197C, strain WHI3, hits give low values 1 | S. cerevisiae deletion strains, locus YNL224C, strain SQS1, hits give low values 1 | [6] 1.02 | S. cerevisiae deletion strains, locus YOR083W, strain WHI5 (second series), hits give low values 0.998 | [7] 1

Cc1cc(S(=O)(=O)NC(Cc2ccc([N+](=O)[O-])cc2)C(=O)O)c(Cl)cc1Cl (stereo not drawn)
inactive: [1] 1.01 | S. cerevisiae deletion strains, locus YBR229C, strain ROT2, hits give low values 0.996 | S. cerevisiae deletion strains, locus YCL061C, strain MRC1, hits give low values 1 | [8] 0.997 | [2] 0.927 | S. cerevisiae deletion strains, locus YEL061C, strain CIN8, hits give low values 1.01 | S. cerevisiae deletion strains, locus YGR078C, strain PAC10, hits give low values 1 | [3] 1.01 | [9] 1.07 | S. cerevisiae deletion strains, locus YHR087W, strain rtc3, hits give low values 1 | S. cerevisiae deletion strains, locus YJR043C, strain POL32, hits give low values 0.998 | [4] 1 | S. cerevisiae deletion strains, locus YLR039C, strain RIC1, hits give low values 1.01 | S. cerevisiae deletion strains, locus YLR058C, strain SHM2 (second series), hits give low values 1 | S. cerevisiae deletion strains, locus YLR085C, strain ARP6, hits give low values 1.02 | S. cerevisiae deletion strains, locus YLR262C, strain YPT6, hits give low values 1 | S. cerevisiae deletion strains, locus YML094W, strain GIM5, hits give low values 1.02 | S. cerevisiae deletion strains, locus YMR219W, strain ESC1, hits give low values 0.995 | S. cerevisiae deletion strains, locus YMR263W, strain SAP30, hits give low values 1 | S. cerevisiae deletion strains, locus YNL128W, strain TEP1, hits give low values 1 | [5] 0.995 | S. cerevisiae deletion strains, locus YNL298W, strain CLA4 (second series), hits give low values 1.01 | [6] 1 | S. cerevisiae deletion strains, locus YNR030W, strain Alg12, hits give low values 1.01 | S. cerevisiae deletion strains, locus YPL055C, strain LGE1, hits give low values 1.04 | [7] 1.02 | S. cerevisiae deletion strains, locus YPR135W, strain CTF4, hits give low values 0.988 | S. cerevisiae strains, strain wild type, hits give low values 1.01

O=[N+]([O-])c1ccc(NCc2ccc(Cl)c(Cl)c2)nc1
inactive: S. cerevisiae deletion strains, locus YAR019C, strain CDC15, hits give low values 0.931 | S. cerevisiae deletion strains, locus YBL105C, strain PKC1, hits give low values 0.936 | S. cerevisiae deletion strains, locus YBR135W, strain CKS1, hits give low values 0.936 | S. cerevisiae deletion strains, locus YBR136W, strain MEC1, hits give low values 0.944 | S. cerevisiae deletion strains, locus YBR160W, strain CDC28, hits give low values 0.941 | S. cerevisiae deletion strains, locus YDL017W, strain CDC7, hits give low values 0.946 | S. cerevisiae deletion strains, locus YDL028C, strain MPS1, hits give low values 0.946 | [8] 0.925 | S. cerevisiae deletion strains, locus YDL108W, strain KIN28, hits give low values 0.942 | S. cerevisiae deletion strains, locus YDL132W, strain cdc53, hits give low values 0.919 | S. cerevisiae deletion strains, locus YDL214C, strain PRR2, hits give low values 0.857 | S. cerevisiae deletion strains, locus YDR052C, strain DBF4, hits give low values 0.953 | S. cerevisiae deletion strains, locus YDR054C, strain cdc34, hits give low values 0.918 | S. cerevisiae deletion strains, locus YDR226W, strain ADK1, hits give low values 0.937 | S. cerevisiae deletion strains, locus YDR477W, strain SNF1, hits give low values 0.882 | S. cerevisiae deletion strains, locus YER123W, strain YCK3, hits give low values 0.862 | S. cerevisiae deletion strains, locus YER133W, strain GLC7, hits give low values 0.842 | S. cerevisiae deletion strains, locus YFL009W, strain cdc4, hits give low values 0.923 | S. cerevisiae deletion strains, locus YFL029C, strain CAK1, hits give low values 0.931 | S. cerevisiae deletion strains, locus YFR003C, strain YPI1, hits give low values 0.944 | S. cerevisiae deletion strains, locus YFR019W, strain FAB1, hits give low values 0.907 | S. cerevisiae deletion strains, locus YFR028C, strain CDC14, hits give low values 0.917 | S. cerevisiae deletion strains, locus YGR040W, strain KSS1, hits give low values 0.884 | S. cerevisiae deletion strains, locus YGR052W, strain FMP48, hits give low values 0.861 | S. cerevisiae deletion strains, locus YGR092W, strain DBF2, hits give low values 0.852 | S. cerevisiae deletion strains, locus YHR079C, strain IRE1, hits give low values 0.78 | S. cerevisiae deletion strains, locus YHR082C, strain KSP1, hits give low values 0.906 | S. cerevisiae deletion strains, locus YHR205W, strain SCH9, hits give low values 0.81 | S. cerevisiae deletion strains, locus YIL147C, strain SLN1, hits give low values 0.94 | S. cerevisiae deletion strains, locus YJL095W, strain BCK1, hits give low values 0.774 | S. cerevisiae deletion strains, locus YJL128C, strain PBS2, hits give low values 0.839 | S. cerevisiae deletion strains, locus YJL157C, strain FAR1, hits give low values 0.883 | S. cerevisiae deletion strains, locus YJR016C, strain ILV3, hits give low values 0.939 | S. cerevisiae deletion strains, locus YJR066W, strain TOR1 (second series), hits give low values 0.892 | S. cerevisiae deletion strains, locus YJR066W, strain TOR1, hits give low values 0.898 | S. cerevisiae deletion strains, locus YKL048C, strain ELM1, hits give low values 0.913 | S. cerevisiae deletion strains, locus YKL067W, strain YNK1, hits give low values 0.891 | S. cerevisiae deletion strains, locus YKL101W, strain HSL1, hits give low values 0.875 | S. cerevisiae deletion strains, locus YKL193C, strain SDS22, hits give low values 0.935 | S. cerevisiae deletion strains, locus YKL203C, strain TOR2, hits give low values 0.948 | S. cerevisiae deletion strains, locus YLR133W, strain CKI1, hits give low values 0.911 | S. cerevisiae deletion strains, locus YLR403W, strain SFP1, hits give low values 0.865 | S. cerevisiae deletion strains, locus YML070W, strain DAK1, hits give low values 0.854 | S. cerevisiae deletion strains, locus YMR001C, strain CDC5, hits give low values 0.938 | S. cerevisiae deletion strains, locus YMR205C, strain PFK2 (second series), hits give low values 0.875 | S. cerevisiae deletion strains, locus YMR277W, strain FCP1, hits give low values 0.932 | S. cerevisiae deletion strains, locus YNL006W, strain LST8, hits give low values 0.916 | S. cerevisiae deletion strains, locus YNL020C, strain ARK1, hits give low values 0.893 | S. cerevisiae deletion strains, locus YNL161W, strain CBK1, hits give low values 0.93 | S. cerevisiae deletion strains, locus YNL183C, strain NPR1, hits give low values 0.934 | S. cerevisiae deletion strains, locus YNL207W, strain RIO2, hits give low values 0.937 | S. cerevisiae deletion strains, locus YNL222W, strain SSU72, hits give low values 0.927 | S. cerevisiae deletion strains, locus YNL307C, strain MCK1 (second series), hits give low values 0.91 | S. cerevisiae deletion strains, locus YOL078W, strain AVO1, hits give low values 0.926 | S. cerevisiae deletion strains, locus YOL136C, strain PFK27, hits give low values 0.864 | S. cerevisiae deletion strains, locus YOR061W, strain CKA2, hits give low values 0.884 | S. cerevisiae deletion strains, locus YOR119C, strain RIO1, hits give low values 0.949 | S. cerevisiae deletion strains, locus YOR231W, strain MKK1, hits give low values 0.87 | S. cerevisiae deletion strains, locus YOR329C, strain SCD5, hits give low values 0.933 | S. cerevisiae deletion strains, locus YPL031C, strain PHO85, hits give low values 0.88 | S. cerevisiae deletion strains, locus YPL153C, strain RAD53, hits give low values 0.895 | S. cerevisiae deletion strains, locus YPL204W, strain HRR25, hits give low values 0.869 | S. cerevisiae deletion strains, locus YPL209C, strain IPL1, hits give low values 0.943 | S. cerevisiae deletion strains, locus YPR025C, strain CCL1, hits give low values 0.93 | S. cerevisiae deletion strains, locus YPR106W, strain ISR1, hits give low values 0.918 | S. cerevisiae deletion strains, locus YPR111W, strain DBF20, hits give low values 0.909 | S. cerevisiae deletion strains, strain NNK1, hits give low values 0.891 | S. cerevisiae deletion strains, strain TSCII, hits give low values 0.93
active: [9] 0.733 | S. cerevisiae deletion strains, locus YLR113W, strain HOG1, hits give low values 0.657 | S. cerevisiae deletion strains, locus YPL256C, strain CLN2, hits give low values 0.763
